Pf Dd2 growth: inhibitors of Plasmodium falciparum Dd2 growth; P. falciparum Dd2 growth, SYBR Green, 72 h; 120,000 compounds, 4.3% hits; Potency, µM (series often up to 28.9 µM), usual class: inhibitors; active means well fitted inhibition curve with a large enough effect; further: nearly all actives have a fitted effect of over 65% in size
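Infected erythrocytes (Dd2, 0.3% parasitemia, 2.5% hematocrit final) are added to compound in RPMI-1640/Albumax II medium, grown 72 h at 37C in low oxygen, then lysed with saponin/Triton-X containing SYBR Green and read by fluorescence.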
Numbers stand for hits; - = inactive; ! = not active in a repeat; [ ] = remark or other dose. Many of the other results were omitted from the sample, so hits are more common in it than they were.

SMILES | Pf Dd2 growth
CC(C)(C)C(=O)N1CCC2(CC1)CCN(Cc1cccs1)c1ccccc1O2 | 10µM
CCOC(=O)c1cccc(NC(=O)c2cc3sccc3n2Cc2ccc(Cl)cc2)c1 | 11.2µM
CN(Cc1ccc(-c2ccccc2)cc1)Cc1cccc(C(F)(F)F)c1 | -
O=C(Cc1ccc2c(c1)OCO2)N(Cc1ccncc1)Cc1cccc(OCCc2ccc(F)cc2)c1 | 11µM
Cn1cc(-c2cccc(OC(F)(F)F)c2)c2nc(CN3CCNC(=O)C3)cn2c1=O | -
CCn1cc(C(=O)NCCc2ccccc2)c(=O)c2cc(S(=O)(=O)N3CCOCC3)ccc21 | -
COc1ccc([C@H]2C[C@@H](O)[C@@H](O)[C@@H]2NC(=O)Nc2ccc(C(F)(F)F)cc2)cc1 | 3.2µM
Cc1cccc(CC(=O)N2CCC(c3nn(C)c4c3COCC4)CC2)c1 | -[5.79 µM]
O=C1Nc2ccc(-c3cccc(C(F)(F)F)c3)cc2C(=O)N2CCN(C(=O)c3ccco3)C[C@@H]12 | -
Cc1nc(N2CCCC2)c2c(C(=O)Nc3cccc(Cl)c3)c(C)oc2n1 | -
Cc1cnc(C(=O)N2CCCC(c3nnc(Cn4cccn4)n3C)C2)cn1 (stereo not drawn) | -
O=C(NC1CC1)[C@@H]1C[C@H](Oc2ccccc2)CN1C(=O)C1CCC1 | -
CC1CCN(C(=O)c2ccccc2OCC2CCCN(C3CCC3)C2)CC1 (stereo not drawn) | -
O=C(c1n[nH]c2ccccc12)N1CCC(c2nc(C3CCOCC3)no2)CC1 | -
O=c1ccc(-c2cc(-c3cccc(N4CCOCC4)c3)cn3cncc23)c[nH]1 | 7.94µM
O=C(C1CCC1)N1CCN(Cc2ccc(=O)n(CC3CC3)c2)CC1 | -
Cc1cccc(N2CCN(C(=O)c3ccc4c(Cl)c5c(nc4c3)CCCC5)CC2)c1C | 11µM
CN1CCN(C(=O)Cc2c[nH]c3ncc(-c4ccsc4)cc23)CC1 | -
COc1ccc(C(=O)NCc2nnc3ccc(-c4ccc(C)c(C)c4)nn23)cc1F | -
O=C(C1CC=CC1)N1C[C@@H](COc2ccncc2)[C@H](c2ccccn2)C1 | -
COCCn1ncc(N2CCC(C(=O)N3CCC(C(N)=O)(N4CCCCC4)CC3)C2)cc1=O (stereo not drawn) | -
CNC(=O)CCn1ncc2cc(OC3CCc4cccc(-c5ccccc5)c43)ccc21 (stereo not drawn) | 2.82µM
O=[N+]([O-])c1ccccc1CN1C[C@H](O)C[C@H]1c1nc(-c2ccncc2)no1 | -
O=C(c1ccc2c(c1)OCO2)N1CCc2nn(Cc3ccccc3)c(=O)n2CC1 | -
O=C(Nc1ccccc1F)N1CC2CCC(C1)N2Cc1cccc(Cl)c1 | -
SMILES | Pf Dd2 growth
CCc1noc([C@@H]2CC(F)(F)CN2C(=O)c2ccc(OC)nc2)n1 | -
COCCn1ncc(N2CCCC(CC(=O)NCCc3c[nH]c4ccccc34)C2)cc1=O (stereo not drawn) | -
Cc1nc2ccc(S(=O)(=O)NCC(=O)Nc3ccc(C)c(Cl)c3)cc2s1 | -
COc1ccc(CNC(=O)c2cc(-c3ccc(Br)s3)nc3ccccc23)c(OC)c1 | -[5.79 µM]
CC(C)NC(=O)c1ccc(-n2c(-c3ccccc3)cc3c2CCCC3)cc1 | -
CC[C@H]1CN(S(=O)(=O)c2ccccc2)CC[C@H]1CC(=O)NCCN1CCOCC1 | -
CC(=O)Nc1cccc(-c2csc(CN3CCCC(C)(NC(C)=O)C3)c2)c1 (stereo not drawn) | -
COc1ccc(Nc2cnc3ccc(-c4ccccc4)nn23)cc1 | 5.6µM
O=c1[nH]c(N2CCOCC2)nc2c1CCN(Cc1ccc(F)cc1)CC2 | -[5.79 µM]
O=C(c1ccccc1F)N1CCC2(CC1)C(=NC1CCCCC1)NC(=O)N2c1cccnc1 | -
CC1=C(c2ccc(F)cc2)S(=O)(=O)N=C1N1CCC(C(=O)NCCc2ccccc2)CC1 | -
COc1cccc(N2CCN(S(=O)(=O)c3cc(-c4cc(C)no4)ccc3C)CC2)c1 | -
CN(C)C(=O)c1cc(-c2ccc(Cl)cc2Cl)nc2c1cnn2C | -
Cc1cc(C(F)(F)F)n(CC(C)Cn2cc(-c3cncnc3)nn2)n1 (stereo not drawn) | -
Cc1ccccc1[C@H]1C[C@@H](O)[C@@H](O)[C@@H]1NS(=O)(=O)c1ccc(C(F)(F)F)cc1 | -
CCCN(CC1CCOC1)C(=O)c1ccccc1Br (stereo not drawn) | -[5.79 µM]
COC[C@H]1CCCN1C[C@H]1CN2CC[C@H]1C[C@@H]2CNC(=O)Nc1ccsc1 | -
CCCCC(=O)N1c2ccccc2C(C)(c2ccccc2)CC1(C)C (stereo not drawn) | -
COc1ccc(NC(=O)NCC2CCOCC2)cc1F | -
O=C1NCCCCCN(C(=O)c2ccsc2)[C@H]2CCC[C@@H]12 | -
CC(C)c1nc2c(c(-c3ccc(O)cc3)n1)CN(C(=O)Nc1ccc(Cl)cc1)CC2 | 11.2µM
Cc1ccc(CNC(=O)CCCCn2c(=O)c3ccccc3n(Cc3ccc(C)cc3)c2=O)cc1 | -
CN(C)c1ccc(C(=O)N[C@H]2C[C@@H](c3nc(-c4ccc5c(c4)OCO5)no3)N(C)C2)cc1 | -
CCN(Cc1noc(C2CCC2)n1)C(=O)C(C)Oc1ccc2ccccc2c1 (stereo not drawn) | -
C[S+](=O)([O-])N1CCCC(c2nn(-c3ccc(F)cc3)c(=O)[nH]2)C1 (stereo not drawn) | -
SMILES | Pf Dd2 growth
COc1ccc(O)c(CN2CCCC(Nc3ccc(F)cc3)C2)c1 (stereo not drawn) | 2.82µM
O=C(C[C@@H]1CCNC[C@@H]1Cc1cc(COc2ccccc2)on1)NC1CCCCC1 | -
O=C1NCCCCCCN(C(=O)CC2CCCCC2)[C@H]2C[C@H](c3nc(Cc4ccccc4)no3)C[C@@H]12 | -
CNC(=O)N1CCC(Cc2noc(C3CCOCC3)n2)C1 (stereo not drawn) | -
COCCN1CCC(N2CCN(C(=O)c3ccc(Cl)s3)CC2)C1=O (stereo not drawn) | -
CC1=C[C@@H](CNC(=O)C2CCCCC2)[C@H](C(C)C)C[C@H]1Cc1nc2c(C)cccc2[nH]1 | -
COc1ccc(-c2noc(-c3cccn3CC(=O)Nc3ccc(F)cc3)n2)cc1F | 3.2µM
O=S1(=O)CCC(Cc2nc(-c3ccccn3)nn2Cc2ccccc2)C1 (stereo not drawn) | -
Cc1nn(C)c(C)c1CCC(=O)N1C[C@@H](Oc2ccccc2)C[C@H]1C(=O)NC1CC1 | -
Cc1nc(NC(C)c2nc(-c3cccnc3)no2)c2cccnc2n1 (stereo not drawn) | 3.5µM
c1c[nH]c(-c2nc3ccncc3[nH]2)c1 | 22µM!
CC(=O)N1CC(CO)C2(CCN(C(=O)c3ccc(Br)cc3)CC2)C1 (stereo not drawn) | -
N#Cc1cccc(C(=O)Nc2ccc([C@@H](O)[C@H]3COCC(=O)N3Cc3ccc(F)cc3)cc2)c1 | -
Cc1ccc(CNC(=O)Cn2c3ncccc3c(=O)n2-c2ccccc2)cc1 | -
c1ccc(Nc2cc3c(cn2)NCCN(Cc2ccccn2)C3)cc1 | -
Cc1cc(-c2cc3c(cn2)CN(Cc2cccc(F)c2)CCN3)ccn1 | -
CCOC(=O)c1cnc2ccc(OC)cc2c1NCCc1ccc(OC)c(OC)c1 | 1µM
O=C(NCc1cccnc1)C1CC(=O)N(c2n[nH]c3ccccc23)C1 (stereo not drawn) | -
